Bioassay records: PubChem, National Center for Advancing Translational Sciences (NCATS)
Tau fluor cs: counter-screen for tau fibril formation inhibitors. tau K18 P301L Alexa594 fluorescence, heparin fibrillization. Potency, µM (series often up to 57.7 µM), without a hit: at the highest dose activity change, negative = decrease. 280,000 tested, 0.93% active; note: potency is the fitted concentration of half-maximal effect; nearly all actives have a fitted effect of over 55% in size
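Human tau K18 P301L (15 uM unlabeled, 0.24 uM Alexa 594-labeled) in 100 mM sodium acetate pH 7 with 20 uM heparin, 6 hr at 37 C. ThT 30 uM added, 1 hr ambient; Alexa 594 FP and total fluorescence read at 555/632 nm.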
Tau fibril ThT: inhibitors of human tau fibril formation, thioflavin T binding. 270,000 tested, 2.1% active. Potency, µM (doses to about 57.4 µM), without a hit: at the top dose activity, negative = inhibition, actives largely listed as inhibitors. recombinant tau K18 P301L (four-repeat tau fragment), heparin-induced fibrillization, ThT fluorescence. P10636; note: potency is the fitted concentration of half-maximal effect; nearly all actives have a fitted effect of over 55% in size
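In this qHTS, human K18 P301L tau is incubated with compound and heparin for 6 hr at 37 C, and Thioflavin T fluorescence then reports fibril load.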
Tau fibril FP: inhibitors of human tau fibril formation. P10636. K18 P301L tau heparin fibrillization, Alexa594 FP, 6 h. Potency, µM (series often up to 57.7 µM), inactives show at the top dose activity, negative = inhibition, most hits filed as inhibitors. 280,000 tested, 0.39% active; note: potency is the fitted concentration of half-maximal effect; nearly all actives have a fitted effect of over 55% in size
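Human K18 P301L fragment (15 uM unlabeled plus 0.24 uM Alexa 594-labeled) in 100 mM sodium acetate pH 7 with compound, aggregation induced by 20 uM heparin for 6 hr at 37 C. ThT (30 uM) added for 1 hr, then Alexa 594 FP read.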
USP1 inh: blocks the human USP1/UAF1 deubiquitinase complex. O94782. recombinant USP1/UAF1, Ub-Rhodamine cleavage fluorescence. Potency, µM (doses to about 57.1 µM), for the others: at the highest dose activity change, negative = inhibition, most hits filed as inhibitors. 390,000 tested, 0.23% active; note: potency is the fitted concentration of half-maximal effect; nearly all actives have a fitted effect of over 60% in size
Target sequence (O94782 whole entry, looked up): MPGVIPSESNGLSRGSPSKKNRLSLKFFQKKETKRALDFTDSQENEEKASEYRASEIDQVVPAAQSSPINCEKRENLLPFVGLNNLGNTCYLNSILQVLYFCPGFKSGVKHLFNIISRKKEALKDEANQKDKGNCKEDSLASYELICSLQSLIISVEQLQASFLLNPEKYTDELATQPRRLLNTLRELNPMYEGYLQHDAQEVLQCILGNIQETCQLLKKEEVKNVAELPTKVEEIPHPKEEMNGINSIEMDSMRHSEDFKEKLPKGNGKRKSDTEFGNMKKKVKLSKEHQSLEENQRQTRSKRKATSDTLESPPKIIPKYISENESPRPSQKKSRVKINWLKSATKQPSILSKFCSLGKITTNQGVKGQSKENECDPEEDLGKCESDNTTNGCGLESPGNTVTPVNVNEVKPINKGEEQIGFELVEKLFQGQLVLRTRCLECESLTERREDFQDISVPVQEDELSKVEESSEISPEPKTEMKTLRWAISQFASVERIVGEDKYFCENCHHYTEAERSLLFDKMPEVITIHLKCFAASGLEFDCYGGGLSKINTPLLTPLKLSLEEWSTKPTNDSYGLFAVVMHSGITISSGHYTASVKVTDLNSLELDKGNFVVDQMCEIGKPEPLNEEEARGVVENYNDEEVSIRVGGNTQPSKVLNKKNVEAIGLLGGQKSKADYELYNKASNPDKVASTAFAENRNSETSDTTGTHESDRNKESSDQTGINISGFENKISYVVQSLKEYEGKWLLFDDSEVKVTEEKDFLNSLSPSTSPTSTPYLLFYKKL
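Step one: compound is pinned into 1nM USP1/UAF1 in HEPES pH 7.8 buffer with TCEP. Step two: 15 min room-temperature incubation. Step three: Ub-Rho (150nM final) starts cleavage, tracked by fluorescence over six one-minute reads.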
FBPA coupling cs: counter-screen for Giardia aldolase inhibitors: coupling enzyme system; coupling enzyme system counterscreen, AmpLite Red fluorescence; activity change, negative = inhibition, % at 58.2 µM, hits read low; 290,000 tested, 0.67% active; in the data active = activity change below about -30%
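Compounds tested against the coupling enzymes alone at 57.5 uM final; readout was AmpLite Red fluorescence (525/598 nm) after 20 min at RT.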
Starred values were filed as active, the others as inactive; [ ] = remark or other dose. Hits are enriched below; roughly 2.3% of the tested compounds scored in any of these assays. Unless noted, calls come from the whole dose curve; as a rule, active = well fitted curve in the direction sought with a large enough effect; inconclusive = small, poorly fitted or top-dose-only effect, or another doubt; inactive = no such curve, though single readings can be large; an effect the other way counts as inactive or inconclusive. % is set by controls: 0 for no effect and ±100 for the full control effect.

For Cc1ccc(C)c(CN2C(=O)COc3ccccc32)c1 the results were USP1 inh -4% and FBPA coupling cs 0.
CCOC(=O)c1nnc2c(-c3ccc(Cl)cc3)c(C)nn2c1C was read as Tau fluor cs -26%, Tau fibril ThT 7.9µM*, Tau fibril FP 3% and USP1 inh -7%.
`Cc1ccc(NNC(=S)Nc2ccc(C(C)C)cc2)c(C)c1` gave Tau fluor cs inconclusive, Tau fibril ThT 14µM*, Tau fibril FP -8%, USP1 inh -9% and FBPA coupling cs -6.
For COC(=O)c1[nH]c2cc(OC)ccc2c1NC(=O)CN1CCN(c2cccc(C)c2)C(C)C1 (stereo not drawn) the results were Tau fluor cs 14µM*[quencher], Tau fibril ThT inconclusive, Tau fibril FP inconclusive, USP1 inh inconclusive and FBPA coupling cs 3.
COC(=O)N/N=C/c1cc(N=Nc2ccccc2Cl)ccc1O was read as Tau fluor cs inconclusive, Tau fibril ThT 1.6µM*, Tau fibril FP -2%, USP1 inh -11% and FBPA coupling cs 0.
Screening CCOC(=O)Cn1c(=O)n(-c2ccc(Cl)cc2)c2nc(-c3ccc(Cl)cc3)nc(C(N)=O)c21 returned Tau fluor cs -4%, Tau fibril ThT 2%, Tau fibril FP -10% and USP1 inh -17%.
For FC(F)(F)c1nc2cc3nc4ccccc4[nH]c3cc2n1 the results were Tau fluor cs -30%, Tau fibril ThT 5µM*, Tau fibril FP inconclusive, USP1 inh -22% and FBPA coupling cs -19.
COc1ccc(Nc2nc(C)cc(C)c2C(N)=O)c(OC)c1 was read as Tau fluor cs -19%, Tau fibril ThT inconclusive, Tau fibril FP inconclusive, USP1 inh -25% and FBPA coupling cs -40*.
Screening CCN(Cc1nc(-c2ccc(OC)cc2)oc1C)S(=O)(=O)c1ccc(Cl)cc1 returned Tau fluor cs -15%, Tau fibril ThT -3%, Tau fibril FP 3% and USP1 inh -14%.
CN1CC(C(=O)O)Cc2c1ccc1ccccc21 (stereo not drawn) was read as Tau fluor cs inconclusive, Tau fibril ThT inconclusive, Tau fibril FP inconclusive, USP1 inh inconclusive and FBPA coupling cs -46*.
Screening CN(/N=C/c1ccc2c(c1)OCO2)c1ccccc1 returned Tau fluor cs 6%, Tau fibril ThT 1%, Tau fibril FP inconclusive, USP1 inh -7% and FBPA coupling cs -2.
For COc1ccc2nc(-c3ccco3)c(-c3ccco3)nc2c1 the results were Tau fluor cs 7.9µM*[quencher], Tau fibril ThT 4.5µM*, Tau fibril FP inconclusive, USP1 inh -15% and FBPA coupling cs -32*.
N#CC1=C(N)NC(SCC(=O)Nc2ccc(Br)cc2)=C(C#N)C12CCCCC2 was read as Tau fluor cs -6%, Tau fibril ThT -6%, Tau fibril FP 1%, USP1 inh -27% and FBPA coupling cs 0.
For Cc1ccc(N2C(=O)C(Cl)=C(N3CCN(C)CC3)C2=O)c(C)c1 the results were Tau fluor cs inconclusive, Tau fibril ThT 14µM*, Tau fibril FP 25µM*, USP1 inh 5% and FBPA coupling cs 4.
Screening COc1ccc(Nc2nc(-c3ccccc3F)nc3ccccc23)cc1OC returned Tau fluor cs 10µM*[quencher], Tau fibril ThT inconclusive, Tau fibril FP 15%, USP1 inh -7% and FBPA coupling cs -1.
For Cc1ccc(NC(=O)CN2C(=O)COc3ccc(S(=O)(=O)N4CCOCC4)cc32)c(Cl)c1 the results were Tau fluor cs -8%, Tau fibril ThT -1%, Tau fibril FP -10% and USP1 inh -8%.
Screening CC(C)[n+]1ccn(C2=C([O-])c3ccccc3C(=O)/C2=N\S(=O)(=O)c2ccccc2)c1 returned Tau fluor cs -10%, Tau fibril ThT inconclusive, Tau fibril FP -10%, USP1 inh inconclusive and FBPA coupling cs -44*.
`CC1CCCCN1S(=O)(=O)c1ccc2[nH]c(=O)cc(C(=O)NCCc3ccc(Cl)cc3)c2c1` (stereo not drawn) gave Tau fluor cs -18%, Tau fibril ThT 0%, Tau fibril FP inconclusive and USP1 inh -17%.
`COc1ccc(C(=O)c2oc3ccccc3c2NC(=O)COc2cccc(C)c2C)cc1` gave Tau fluor cs -8%, Tau fibril ThT 0%, Tau fibril FP -11% and USP1 inh -25%.
Screening O=C(NN=C1c2ccccc2-c2ccccc21)c1ccccc1 returned Tau fluor cs -22%, Tau fibril ThT 22µM*, Tau fibril FP inconclusive, USP1 inh -7% and FBPA coupling cs 0.
CC1=C([N+](=O)[O-])C(c2cccc(Br)c2)C2=C(N1)c1ccccc1C2=O (stereo not drawn) was read as Tau fluor cs 14µM*[quencher], Tau fibril ThT 16µM*, Tau fibril FP inconclusive, USP1 inh inconclusive and FBPA coupling cs -5.
O=C(O)CCCN1C(=O)/C(=C\c2ccc(-c3nc4ccccc4s3)o2)SC1=S was read as Tau fluor cs inconclusive, Tau fibril ThT 2.5µM*, Tau fibril FP inconclusive, USP1 inh inconclusive and FBPA coupling cs -2.
Cc1ccc(-c2csc(N)n2)s1 was read as Tau fluor cs -29%, Tau fibril ThT 32µM*, Tau fibril FP inconclusive, USP1 inh -16% and FBPA coupling cs -1.
For COC(=O)c1cc2sc(C)cc2n1Cc1cccc(OC)c1 the results were Tau fluor cs inconclusive, Tau fibril ThT inconclusive, Tau fibril FP -6% and USP1 inh inconclusive.
Screening Cc1nc(NC(=O)c2ccc(Cl)cc2)sc1-c1csc(Nc2cccc(F)c2)n1 returned Tau fluor cs 13µM*[quencher], Tau fibril ThT 7.1µM*, Tau fibril FP inconclusive and FBPA coupling cs -1.
Oc1ccc(-c2csc(Nc3ncccn3)n2)cc1 was read as Tau fluor cs -28%, Tau fibril ThT inconclusive, Tau fibril FP 11%, USP1 inh 8% and FBPA coupling cs 0.
CCCOc1ccc(C(=O)Nc2ccc(N3CCN(C(=O)c4ccco4)CC3)cc2)cc1 was read as USP1 inh -22%.
`O=C(Nc1ccc(C(F)(F)F)cn1)Nc1cccs1` gave Tau fluor cs -20%, Tau fibril ThT -2%, Tau fibril FP 6%, USP1 inh -9% and FBPA coupling cs 3.
COc1ccc(C(=O)NN2CCOCC2)cc1 was read as USP1 inh -14% and FBPA coupling cs 1.
COc1cc(OC)cc(-c2nnc3n2N=C(c2c(OC)cccc2OC)CS3)c1 was read as FBPA coupling cs -3.
